Screening results deposited in PubChem BioAssay by several laboratories.
EphB4 ephrin blk = blocks human EphB4 binding to ephrin-B2; 0.15% of 97,000 active; AID 720; EphB4 LBD / TNYL-RAW-Alexa532 peptide, fluorescence polarization; inhibition, % at 7 µM; P54760;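 active = inhibition above the screen-wide mean inhibition plus 3 SD, cut at about 15% in these data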
PLK1 PBD inh = Plk1 (human) PBD binding inhibition; Plk1 PBD phosphopeptide binding, fluorescence polarization; P53350; inhibition, %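 (tested at about 20 µM)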; 0.13% of 97,000 active; in the data active = inhibition above about 34%, passing the limit was not always enough
Target sequence (P53350 whole entry, looked up): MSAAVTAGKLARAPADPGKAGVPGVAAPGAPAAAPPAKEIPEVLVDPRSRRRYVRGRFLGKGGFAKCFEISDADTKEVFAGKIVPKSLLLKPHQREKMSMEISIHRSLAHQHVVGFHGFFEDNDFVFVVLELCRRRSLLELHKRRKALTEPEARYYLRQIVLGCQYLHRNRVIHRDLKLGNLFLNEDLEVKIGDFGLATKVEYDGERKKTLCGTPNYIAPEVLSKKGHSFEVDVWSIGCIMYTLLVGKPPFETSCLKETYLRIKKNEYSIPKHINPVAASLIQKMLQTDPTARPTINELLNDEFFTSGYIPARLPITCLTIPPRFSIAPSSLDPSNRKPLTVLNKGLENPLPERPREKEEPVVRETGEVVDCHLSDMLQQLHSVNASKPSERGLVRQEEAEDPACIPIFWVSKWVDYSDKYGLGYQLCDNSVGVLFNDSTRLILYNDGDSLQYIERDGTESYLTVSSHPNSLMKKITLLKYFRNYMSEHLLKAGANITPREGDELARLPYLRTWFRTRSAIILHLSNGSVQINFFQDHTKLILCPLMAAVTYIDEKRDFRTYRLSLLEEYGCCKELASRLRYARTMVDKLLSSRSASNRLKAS
FAK blocker = blocks human focal adhesion kinase activity. 0.84% of 97,000 active. AID 727. inhibition, %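 (tested at 7 µM)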. biochemical FAK kinase activity assay. Q05397
LYP act = activators of human LYP (PTPN22) phosphatase; recombinant LYP, DiFMUP fluorescence; 0 = plate median, 100 = signal doubled; AID 697; 0.11% of 96,000 active; activation, % at 2 µM; Q9Y2R2;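 active = activation at 2 µM above a set limit, the mean plus 5 SD, cut at about 37% in these data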
PLK1 inh = blocks human PLK1 kinase activity. P53350. recombinant PLK1 kinase, TR-FRET peptide phosphorylation. inhibition, % at 10 µM. 0.53% of 97,000 active. AID 619;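 active = inhibition of 50% or more in the single-concentration screen; inactive = inhibition below 50%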
LYP inh 2 = inhibitors of human LYP (PTPN22) phosphatase. Q9Y2R2. recombinant LYP catalytic domain, DiFMUP fluorescence. inhibition, % at 2 µM. 0.21% of 96,000 active. AID 640;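 active = inhibition at 2 µM at or above a set limit, the screen mean plus 3 SD, cut at about 24% in these data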
FAK inh confirm = FAK (human) inhibition confirmed; 28% of 750 active; inhibition, % at 7 µM; shares compounds with FAK blocker; FAK kinase biochemical inhibition assay
Of the large screens only hits and unclear results are named; the others gave an inactive call (follow-up assays come after a bar, where shown). Only some compounds are listed: those with a hit (about 1.7% of all), similar ones and a draw of the others. Rule as the data show it, unless noted: active = inhibition above about 19%; inactive = the rest.

Clc1ccc(/C=N/Nc2nc(Cl)nc3ccccc23)cc1	none
CN1/C(=N\O)c2cccc3cccc1c23	FAK blocker 20.9 | FAK inh confirm inactive
Cc1ccc(C)c(NC(=O)CCC(=O)OC(C(=O)c2ccccc2)c2ccccc2)c1 (centres undefined)	none
CC1=NC(C(F)(F)F)(C(F)(F)F)C2=C(CC(C)(C)CC2=O)N1Cc1ccco1	none
CCOC(=O)C1=C(c2ccccc2)OC(N)=C(C#N)C1c1cccs1 (centres undefined)	FAK blocker 25.8 | FAK inh confirm 20.0
COC(=O)c1ccc(COc2ccc(/C=C(\C#N)c3nc4ccccc4[nH]3)cc2OC)o1	FAK blocker 55.5 | FAK inh confirm 22.6
COc1ccc(N2Cc3cccc(C(=O)N4CCN(C(=O)c5ccco5)CC4)c3C2=O)cc1	FAK blocker 49.3 | FAK inh confirm inactive
CCOC(=O)c1c(C)c(C(=O)NCc2ccccc2OC)c(C)n1C	FAK blocker 45.9 | FAK inh confirm inactive
O=C(N/N=C/c1ccncc1)c1cc2c(ccc3ccccc32)o1	FAK blocker 52.1 | FAK inh confirm inactive
Cn1c(SCC(=O)Nc2ccc3nc(SCC(=O)N4CCCC4)sc3c2)nnc1-c1ccc(N)cc1	FAK blocker 30.7 | FAK inh confirm 31.9
CC(=O)[C@H]1[C@@H]2C(=O)N(c3cccc(Cl)c3)C(=O)[C@@H]2[C@H]2c3ccccc3C=CN21	FAK blocker 22.9 | FAK inh confirm inactive
CCOC(=O)c1ccc(Nc2nc(-c3cccnc3)nc3ccccc23)cc1	FAK blocker 21.5 | FAK inh confirm inactive
Clc1ccc2[nH]c3c(c2c1)CCc1cn[nH]c1-3	FAK blocker 19.6 | FAK inh confirm inactive
CCCN1CCCc2cc(CN)ccc21	FAK blocker 23.7 | FAK inh confirm inactive
CC(C)c1nc(SCC(=O)Nc2nc3c(s2)CCCC3)c2ccccc2n1	FAK blocker 19.6 | FAK inh confirm inactive
CN1CCN(CC(=O)n2c3c(c4ccccc42)CCCC3)CC1	FAK blocker 20.0 | FAK inh confirm inactive
COc1ccc(C2C(C#N)=C(N)Oc3n[nH]c(C)c32)cc1Cn1nnc2ccccc21 (centres undefined)	none
CC(C)(C)c1ccc(C2(C)NC(=O)N(CC(=O)Nc3ccc4c(c3)OCO4)C2=O)cc1 (centres undefined)	none
Cc1ccc(-n2nc3ccc(NC(=O)c4ccc5c(c4)OCO5)cc3n2)cc1	FAK blocker 25.4 | FAK inh confirm inactive
CCCCn1c(NC(=O)C2CCCCC2)nc2ccccc21	none
c1ccc2c3c([nH]c2c1)-c1[nH]ncc1CC3	FAK blocker 42.2 | FAK inh confirm 20.2
c1ccc(CN2CCN(C3=Nc4cccc5cccc3c45)CC2)cc1	none
Cc1cc(NC(=O)CSc2nc(C(C)C)nc3ccccc23)no1	FAK blocker 44.8 | FAK inh confirm 27.9
COc1ccc(-c2cc(OC)c3c(C)oc(C)c3c(=O)c2)cc1OC	none
CC(=O)[C@@H]1[C@@H]2C(=O)N(C3CCCCC3)C(=O)[C@@H]2C2c3ccccc3C=CN21 (some centres undefined)	none
COc1ccc(N2Cc3cccc(C(=O)N4CCOCC4)c3C2=O)cc1	none
COc1nnc(-c2ccc(N3CCCCC3)c(NC(C)=O)c2)c2ccccc12	FAK blocker 20.3 | FAK inh confirm 19.5
CCCNC(=O)c1ccccc1NC(=O)c1ccc(CSc2ccccc2)cc1	none
COc1cccc(-c2nnc(SCC(N)=O)n2-c2ccc(Cl)cc2)c1	none
O=C(c1ccco1)[C@@H]1[C@@H]2C(=O)N(c3ccc(Br)cc3)C(=O)[C@@H]2C2c3ccccc3C=CN21 (some centres undefined)	FAK blocker 19.2 | FAK inh confirm inactive
O=P(O)(O)c1ccccc1OCc1ccccc1	FAK blocker 83.8 | FAK inh confirm 80.8
CCCC(=O)N=C1SC2CS(=O)(=O)CC2N1c1ccc(CC)cc1 (centres undefined)	none
Cc1nnc(NC(=O)CSc2nc(C(C)C)nc3ccccc23)s1	FAK blocker 46.1 | FAK inh confirm 22.8
CCOCCC(=O)Nc1cc(Cl)ccc1OC	none
CCCCNC(=O)CSc1nnc(-c2c[nH]c3ccccc23)n1CC1CCCO1 (centres undefined)	none
C=CCc1ccccc1OCC(O)CN(CC)CC (centres undefined)	none
CCN(CC)C(=O)CSc1nc2ccc(NC(=O)CSc3nnc(N)s3)cc2s1	FAK blocker 20.9 | FAK inh confirm inactive
CCOC(=O)N1CCC2(CC1)C(C#N)=C(N)Oc1c2c(C)nn1-c1cccc(Cl)c1	none
NC(=O)c1sc2nc3c(c(-c4ccco4)c2c1N)CCC3	FAK blocker 34.2 | FAK inh confirm 20.4
O=C(c1ccco1)[C@@H]1[C@@H]2C(=O)N(c3ccc(F)cc3)C(=O)[C@@H]2C2c3ccccc3C=CN21 (some centres undefined)	FAK blocker 34.6 | FAK inh confirm inactive
O=C(Cc1ccc(S(=O)(=O)N2CCOCC2)s1)Nc1nc2c(s1)CCCC2	FAK blocker 22.5 | FAK inh confirm inactive
COc1cc(-c2cc(OC)c3c(C)oc(C)c3c(=O)c2)ccc1O	FAK blocker 20.5 | FAK inh confirm inactive
COc1cc(C)ccc1NC(=O)c1ccc(S(=O)(=O)N2CCOCC2)cc1	none
CC1CCN(C(=S)c2cn(Cc3ccc(F)cc3)c3ccccc23)CC1	none
CS(=O)(=O)N(CC(=O)Nc1cccnc1)c1ccc2c(c1)OCO2	none
CC(C)CCNC(=O)c1nnc(Cc2ccc(Cl)cc2)o1	none
O=C(Nc1ccc2c(c1)OCCO2)c1cccc2nc3ccccc3nc12	FAK blocker 38.0 | FAK inh confirm inactive
CC(C)(C)c1nc(SCC(=O)Nc2nc3c(s2)CCCC3)c2ccccc2n1	none
CCC(C)c1ccc(NC(=O)C2CCCN(c3ncccn3)C2)cc1 (centres undefined)	none
OC(CN1C2=NCCN2c2ccccc21)c1ccccc1 (centres undefined)	none
CN(C(=O)Nc1ccc(Cl)cc1Cl)[C@H]1c2cc(Br)ccc2OC[C@H]1CO	none (no result: LYP act, LYP inh 2)
O=C(CNC(=O)c1ccco1)OCC(=O)c1ccc2c(c1)CCCC2	FAK blocker 26.9 | FAK inh confirm inactive
COc1ccccc1-n1c(SCC(N)=O)nnc1-c1ccccc1	none
Cc1ccc2c(n1)sc1c(-c3ccc(Br)cc3)c(C#N)c(N)nc12	FAK blocker 29.2 | FAK inh confirm inactive
c1nc(N2CCOCC2)c2c3c(sc2n1)CCCC3	FAK blocker 28.3 | FAK inh confirm inactive
O=C1c2ccccc2C(=O)C1c1ccncc1	FAK blocker 25.1 | FAK inh confirm inactive
N=c1oc2c3c4c(cc2cc1C(=O)Nc1ccccc1)CCCN4CCC3	FAK blocker 29.4 | FAK inh confirm inactive
Cc1ccc(S(=O)(=O)Nc2cc(C(=O)Nc3cc(C)cc(C)c3)ccc2Cl)cc1	none
COC(C)(C)[C@]12CC(O)(c3ccccc3)ON1[C@H]1CCCCC1N2O (some centres undefined)	none
O=P(O)(O)c1ccccc1OCCCCCOc1ccccc1P(=O)(O)O	FAK blocker 88.0 | FAK inh confirm 65.8
